Assay results from the supplement of paper PMC9023506.
Structures can show the parent of a compound that is named as a salt.

The compounds below were run on Danio rerio larvae (5 dpf) (assay: activity during first hour (no stimuli), difference vs DMSO (percentage points (treated minus DMSO)); higher = more of the behaviour than the DMSO vehicle control). Conditions: 10 µM; exposure time: 3 h pre-incubation + 3 h imaging.
Method: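 5-dpf wild-type zebrafish larvae were imaged in 96-well plates. They were treated with 190 Tocris FDA-approved drugs at 10 µM (1 µl/ml DMSO) for 3 h before and 3 h during imaging at 28.5 °C, 48 larvae per drug. Automated image analysis gave % time moving and optomotor responses. Values are drug group mean minus DMSO vehicle mean (n=844), in percentage points, for 10 behaviours.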

Row | Structure (SMILES) | activity during first hour
1 | COc1c(C)c2c(c(O)c1C/C=C(\C)CCC(=O)OCCN1CCOCC1)C(=O)OC2 [Mycophenolate mofetil] | -1.93
2 | N#Cc1ccc2[nH]cc(CCCCN3CCN(c4ccc5oc(C(N)=O)cc5c4)CC3)c2c1 [Vilazodone hydrochloride] | -24.1
3 | CCCCC(=O)N(Cc1ccc(-c2ccccc2-c2nnn[nH]2)cc1)[C@H](C(=O)O)C(C)C [Valsartan] | 4.88
4 | CC(=O)Oc1cc2c(s1)CCN(C(C(=O)C1CC1)c1ccccc1F)C2 (stereo not given) [Prasugrel] | -1.24
5 | CN1CCN2c3ncccc3Cc3ccccc3C2C1 (stereo not given) [Mirtazapine] | 11.7
6 | C[C@]12CCC(=O)C=C1CC[C@@H]1[C@@H]2[C@@H](O)C[C@@]2(C)[C@H]1CC[C@]2(O)C(=O)CO [Hydrocortisone] | 3.43
7 | CC(C)COCC(CN(Cc1ccccc1)c1ccccc1)N1CCCC1 (stereo not given) [Bepridil hydrochloride] | 0.257
8 | C[C@@H]1C[C@H]2[C@@H]3CCC4=CC(=O)C=C[C@]4(C)[C@@]3(F)[C@@H](O)C[C@]2(C)[C@@]1(O)C(=O)CO [Dexamethasone] | 15
9 | CN1CCC[C@@H]1CCO[C@](C)(c1ccccc1)c1ccc(Cl)cc1 [Clemastine fumarate] | 4.9
10 | CO[C@H]1/C=C/O[C@@]2(C)Oc3c(C)c(O)c4c(O)c(c5c(nc6cc(C)ccn65)c4c3C2=O)NC(=O)/C(C)=C\C=C\[C@H](C)[C@H](O)[C@@H](C)[C@@H](O)[C@@H](C)[C@H](OC(C)=O)[C@@H]1C [Rifaximin] | -0.0836
11 | NS(=O)(=O)Cc1noc2ccccc12 [Zonisamide] | 3.75
12 | CCOC(=O)N1CCC(=C2c3ccc(Cl)cc3CCc3cccnc32)CC1 [Loratidine] | -17
13 | COc1cccc2c1C(=O)c1c(O)c3c(c(O)c1C2=O)C[C@@](O)(C(=O)CO)C[C@@H]3O[C@H]1C[C@H](N)[C@H](O)[C@H](C)O1 [Doxorubicin hydrochloride] | -5.82
14 | CCCCCCCN(CC)CCCC(O)c1ccc(NS(C)(=O)=O)cc1 (stereo not given) [Ibutilide hemifumarate] | -4.99
15 | OC(CNCC(O)C1CCc2cc(F)ccc2O1)C1CCc2cc(F)ccc2O1 (stereo not given) [Nebivolol hydrochloride] | 4.97
16 | CC(C)[C@H]1CC[C@H](C(=O)N[C@H](Cc2ccccc2)C(=O)O)CC1 [Nateglinide] | 4.52
17 | CCCc1nc2c(C)cc(-c3nc4ccccc4n3C)cc2n1Cc1ccc(-c2ccccc2C(=O)O)cc1 [Telmisartan] | -6.28
18 | Nc1nc2c(ncn2COCCO)c(=O)[nH]1 [Acyclovir] | -2
19 | Nc1nc(F)nc2c1ncn2[C@@H]1O[C@H](CO)[C@@H](O)[C@@H]1O [Fludarabine] | 3.66
20 | CC(C)CN(C[C@@H](O)[C@H](Cc1ccccc1)NC(=O)O[C@H]1CO[C@H]2OCC[C@H]21)S(=O)(=O)c1ccc(N)cc1 [Darunavir] | 12.6

Row | Structure (SMILES) | activity during first hour
21 | Nc1nc2[nH]cc(CCc3ccc(C(=O)N[C@@H](CCC(=O)O)C(=O)O)cc3)c2c(=O)[nH]1 [Pemetrexed] | 1.38
22 | CC(C)(C(=O)O)c1ccc(C(O)CCCN2CCC(C(O)(c3ccccc3)c3ccccc3)CC2)cc1 (stereo not given) [Fexofenadine hydrochloride] | 5.4
23 | CN(C)C(=N)NC(=N)N [Metformin hydrochloride] | -6.37
24 | COC(=O)C1=C(C)NC(C)=C(C(=O)OC(C)C)C1c1cccc2nonc12 (stereo not given) [Isradipine] | 0.0385
25 | CCCc1nn(C)c2c(=O)[nH]c(-c3cc(S(=O)(=O)N4CCN(C)CC4)ccc3OCC)nc12 [Sildenafil citrate] | -13.4
26 | CN(C)CC/C=C1/c2ccccc2COc2ccc(CC(=O)O)cc21 [Olopatadine hydrochloride] | -0.591
27 | CCN(Cc1ccncc1)C(=O)C(CO)c1ccccc1 (stereo not given) [Tropicamide] | -5.17
28 | Cc1ccsc1C(=CCCN1CCC[C@@H](C(=O)O)C1)c1sccc1C [Tiagabine hydrochloride] | 7.01
29 | Cn1cnc([N+](=O)[O-])c1Sc1ncnc2[nH]cnc12 [Azathioprine] | 7.36
30 | Cc1cn([C@H]2C=C[C@@H](CO)O2)c(=O)[nH]c1=O [Stavudine] | -4.71
31 | Nc1cccc2c1CN(C1CCC(=O)NC1=O)C2=O (stereo not given) [Lenalidomide] | -5.68
32 | CN(CCOc1ccc(CC2SC(=O)NC2=O)cc1)c1ccccn1 (stereo not given) [Rosiglitazone] | 2.2
33 | CCN(CC)CCNC(=O)c1c(C)[nH]c(/C=C2\C(=O)Nc3ccc(F)cc32)c1C [Sunitinib malate] | -14.4
34 | Cn1nnc2c(C(N)=O)ncn2c1=O [Temozolomide] | 7.11
35 | CC1(C)O[C@@H]2[C@@H](CO[C@@]3(COS(N)(=O)=O)OC(C)(C)O[C@@H]23)O1 [Topiramate] | 10.7
36 | CN1CC(=O)N2[C@H](c3ccc4c(c3)OCO4)c3[nH]c4ccccc4c3C[C@@H]2C1=O [Tadalafil] | 11
37 | COc1cc2ncnc(Nc3ccc(F)c(Cl)c3)c2cc1OCCCN1CCOCC1 [Iressa] | -5.98
38 | O=C(Nc1c(Cl)cncc1Cl)c1ccc(OC(F)F)c(OCC2CC2)c1 [Roflumilast] | -15.3
39 | CC(C)c1ccc2oc3nc(N)c(C(=O)O)cc3c(=O)c2c1 [Amlexanox] | 6.6
40 | COc1ccc([C@@H]2Sc3ccccc3N(CCN(C)C)C(=O)[C@@H]2OC(C)=O)cc1 [Diltiazem hydrochloride] | -3.56
